Records with an inconclusive call do not appear. Calls of active or inactive are those of the source. The calls were made as follows: active = hit-call score of the fitted dose curve at least 0.9, where 1 is the maximum; inconclusive = response in the unintended direction; inactive = score below 0.9.
Test: ACEA_AR_agonist_AUC_viability: ACEA Biosciences xCELLigence Real-Time Cell Analysis on Androgen Receptor Agonism for Viability (AID 2283775);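 as to AC50: viability read 80 hours after compound addition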
Description: ACEA_AR_agonist is a cell-based, single-readout assay that uses 22Rv1, a human prostate cancer cell line, with measurements taken at 80 hours after chemical dosing in a 384-well plate, although TO5 and TO6 (mc0.srcf) used a 96-well plate. Differences in plate size can be ignored given data normalization.ACEA_AR_80hr is one of two assay component(s) measured or calculated from the ACEA_AR assay. It is designed to make measurements of real-time cell-growth kinetics, a form of growth reporter, as detected with electrical impedance signals by Real-Time Cell Electrode Sensor (RT-CES) technology.Data from the assay component ACEA_AR_AUC_viability was analyzed in the positive analysis fitting direction relative to DMSO as the negative control and baseline of activity. Using a type of growth reporter, loss-of-signal activity can be used to understand changes in the viability. Furthermore, this assay endpoint can be referred to as a secondary readout, because this assay has produced multiple assay endpoints where this one serves a viability function. To generalize the intended target to other relatable targets, this assay endpoint is annotated to the cell cycle intended target family, where the subfamily is cytotoxicity.
The xCELLigence system Multi-E-Plate stations were used to measure the time-dependent response to chemicals. Each compound was tested in an eight-point, 1:4 serial dilution series starting at a maximum final concentration of 100 uM. A maximum starting concentration of 0.5% DMSO was present in the 100 uM chemical samples and was diluted along with the test article dilution series. The screen was performed in biological duplicate using two separate, 96-well, E-Plates 96 for each dilution series (n = 2). Positive controls (MG132 and testosterone) and a negative control (assay media) were tested in quadruplicate on each testing plate. Then, 0.5% and 0.125% DMSO were tested in duplicates in each plate to serve as solvent controls for the 2 highest concentrations of testing compounds: 100 uM and 25 uM. Reference compounds were tested with 8 concentrations with 1:5 serial dilutions. All screening was carried out by ACEA Biosciences, Inc. (San Diego, CA). 22Rv1 cells purchased from ATCC were maintained in media supplemented with 10% fetal bovine serum (FBS). Before screening, 22Rv1 cells were preconditioned in assay medium. Cells were then detached and seeded in E-Plates 96 in assay medium. After overnight monitoring of growth once every hour, compounds were added to […] cells and remained in the medium until the end of the experiment. Cellular responses were then recorded once every 5 min for the first 5 h, and once every hour for an additional 100 h.

| SMILES | AC50 | outcome |
| --- | --- | --- |
| CCn1nc(Cc2ccccc2)cc1C1CCN(C[C@H]2C[C@H](N(C)[C@@H](C(=O)O)C(C)C)C[C@@H]2c2cccc(F)c2)CC1 | 36 µM (active) | – |
| CCOCCO | – | inactive |
| Nc1ccc(Nc2ccccc2)cc1 | 93 µM (active) | – |
| CCN(C(=O)c1cc(C)cc(OC[C@H](C)Nc2ccncc2)c1)C(C)C | 33.8 µM (active) | – |
| Cn1c(=O)c2c(ncn2C)n(C)c1=O | – | inactive |
| CC(C)CC(C)(O)C#CC(C)(O)CC(C)C (stereo not given) | – | inactive |
| CC(C)=CCCC(C)=CC=O | – | inactive |
| C1N2CN3CN1CN(C2)C3 | – | inactive |
| CCNc1ccccc1 | – | inactive |
| Cc1ccc(O)cc1 | – | inactive |
| CCCCC(CC)COC(=O)CCCCCCCCC(=O)OCC(CC)CCCC (stereo not given) | – | inactive |
| CC[C@H](C)C(=O)O[C@H]1C[C@@H](C)C=C2C=C[C@H](C)[C@H](CC[C@@H]3C[C@@H](O)CC(=O)O3)[C@H]21 | – | inactive |
| O=C1CCC(N2C(=O)c3ccccc3C2=O)C(=O)N1 (stereo not given) | – | inactive |
| COc1ccc(-n2nc(C(F)F)cc2-c2ccc(S(C)=O)cc2)cc1 (stereo not given) | – | inactive |
| O=C1CCCCCN1 | – | inactive |
| Cc1ccc(C)c(O)c1 | – | inactive |
| Oc1ccc2c(c1)-c1ccccc1C2 | 50 µM (active) | – |
| Cc1c(-c2cccnc2)c2ccccc2n1CCCCC(=O)O | 24.1 µM (active) | – |
| CCOCCOCCOCCO | – | inactive |
| Cc1[nH]cnc1C[C@H]1CCc2c(C)c3ccccc3n2C1=O | 44.5 µM (active) | – |

| SMILES | AC50 | outcome |
| --- | --- | --- |
| On1ccccc1=S | 9.92 µM (active) | – |
| O=C(O)CC(O)C(=O)O (stereo not given) | – | inactive |
| CCOc1cccc(-n2cc(C(=O)N3CCN(c4cc(C(=O)O)c5ccccc5c4)CC3)nc2-c2ccc(C)cc2)c1 | 7.41 µM (active) | – |
| CC(C)CCCCCCCOC(=O)CCCCC(=O)OCCCCCCCC(C)C | – | inactive |
| Cc1ccc(S(=O)(=O)O)cc1C | – | inactive |
| CC(C)=CCCC(C)CCO (stereo not given) | – | inactive |
| CCCN(C1CCN(C(=O)C2CCNCC2)CC1)[C@@H]1CCc2ccc(OC)cc2C1 | 75 µM (active) | – |
| CC(C)CCO | – | inactive |
| Nc1nc2ncc(CNc3ccc(C(=O)N[C@@H](CCC(=O)O)C(=O)O)cc3)nc2c(=O)[nH]1 | – | inactive |
| CN(C)c1ccc(Cc2ccc(N(C)C)cc2)cc1 | 56.8 µM (active) | – |
| CCOC(=O)COc1ccc2c(c1)CC(NCC(O)c1cccc(Cl)c1)CC2 (stereo not given) | 63.6 µM (active) | – |
| COc1ccc2sc(C(=O)Nc3nnn[nH]3)c(OC(C)C)c2c1 | 9.32 µM (active) | – |
| NC(=O)NO | – | inactive |
| O=C(O)c1cccc(N(Cc2cccnc2)c2ccc(OC(F)F)c(OC(F)F)c2)c1 | 88.2 µM (active) | – |
| COc1cccc(-c2ccc(/C=C\CN3CCCCCC3)cc2Cl)c1 | 62.7 µM (active) | – |
| CC(C)=CCC/C(C)=C/CO | 33 µM (active) | – |
| CC1(C)C(=O)N(Br)C(=O)N1Br | – | inactive |
| C=CC(=C)CCC=C(C)C | – | inactive |
| CC(O)CN(CCN(CC(C)O)CC(C)O)CC(C)O (stereo not given) | – | inactive |
| CC/C(=C\C(=N/O)C(N)=O)C(C)[N+](=O)[O-] (stereo not given) | – | inactive |

Source: PubChem BioAssay (EPA / NIEHS)
